Reference: PubChem BioAssay AID686978 (National Center for Advancing Translational Sciences (NCATS), 2013)
About 64,000 (15%) of roughly 420,000 compounds were called active. About 27% were inconclusive and are not listed. The list is a sample of the results. Values without a mark were called inactive. Calls follow the shape of the dose curve; as a rule, active = well fitted inhibition curve with a large enough effect; inconclusive = small, poorly fitted or top-dose-only effect; inactive = flat fitted curve, though single readings scatter.

experiment: qHTS for Inhibitors of human tyrosyl-DNA phosphodiesterase 1 (TDP1): qHTS in cells in absence of CPT; details: DT40 Tdp1-/- hTDP1 cells, no CPT, ATP luminescence, 48 h; activity change, negative = growth inhibition: at 46.2 µM (top of the series); also: nearly all actives have a fitted effect of over 55% in size
Method in brief: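 Compound effects on proliferation are scored in DT40 Tdp1-/-;hTDP1 cells in the absence of CPT. ATP levels (CellTiter-Glo luminescence) are recorded after a ≥48 hr, 37 °C incubation.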
% is scaled to controls: 0 for no effect and ±100 for the full control effect; potency is read from the fitted curve at half-maximal effect.

| SMILES | Potency | activity change, negative = growth inhibition [%] |
| --- | --- | --- |
| CCN(c1ccccc1)S(=O)(=O)c1ccc(OCC(=O)N2CCCC2)cc1 |  | -17.5 |
| Cc1nn(CC(=O)NCCc2ccccc2)c(=O)c2cc3occc3n12 |  | 30.7 |
| Cc1cccc(N2C(=O)SC(N(CC(=O)O)c3cccc(C)c3)C2=O)c1 (stereo not given) |  | -11.3 |
| CCc1ccccc1NC(=O)/C(=C/c1ccccc1)c1ccccc1 | 23.1 µM (active) |  |
| CCN(CC(=O)NCc1cccs1)C(=O)/C=C/c1ccc(C)cc1 |  | 1.01 |
| Cc1ccc(Cl)cc1NC(=O)C1CCN(S(C)(=O)=O)CC1 |  | -1 |
| CCOC(=O)c1[nH]c2ccccc2c1N=C(C)N(CC)CC |  | -10.8 |
| CNc1nc2c(C)cccn2c(=O)c1C=Nc1ccc(OC)cc1 |  | 8.41 |
| Cc1cc2[nH]ncc2cc1NC(=S)NC(=O)c1ccccc1 | 18.4 µM (active) |  |
| COc1ccc(N2CC(C(=O)NCCN3C(=O)S/C(=C\c4cccnc4)C3=O)CC2=O)c(OC)c1 (stereo not given) |  | 16.5 |
| O=C(OCC(=O)N1CCCC1=O)c1cc(S(=O)(=O)N2CCOCC2)ccc1Cl |  | -4.83 |
| COc1ccc(NC(=O)Cn2c(=O)n(Cc3ccco3)c(=O)c3ccccc32)cc1 |  | -3.08 |
| CC(=O)Nc1ccc(NC(=O)C2CCCN2S(=O)(=O)c2cccc(C(F)(F)F)c2)cc1 (stereo not given) |  | 8.22 |
| CCOC(=O)N1CCN(C(c2cccnc2)c2ccc3cccnc3c2O)CC1 (stereo not given) | 1.64 µM (active) |  |
| COc1ccccc1CNC(=O)CCCN1C(=O)NC2(CCCC2)C1=O |  | -6.56 |
| Cc1cc(SCc2c(F)cccc2Cl)nc(=O)[nH]1 |  | -21.7 |
| Cc1ccc(OCC(=O)Nc2cccc3c2CCCC3)cc1C |  | -27 |
| CC(C)OCCCNC(=O)c1cc(Sc2ccc(F)cc2)nc2ccccc12 |  | -86.9 |
| O=C(O)CC(CC(=O)N1CCOCC1)c1ccccc1 (stereo not given) |  | -6.6 |
| Cc1ccc(N2C(=O)C(NC(=O)c3c(F)cccc3F)(C(F)(F)F)C3=C2CC(C)(C)CC3=O)cc1 (stereo not given) |  | -5.91 |
| O=C(CSc1nccn1Cc1ccc(Cl)cc1)NCc1ccccc1 | 29.1 µM (active) |  |
| O=C(COc1ccc(Cl)cc1)N(Cc1ccco1)Cc1ccco1 | 20.6 µM (active) |  |
| CCn1c(COc2cccc(OC)c2)nnc1SCC(=O)N1CCOCC1 |  | 11.3 |
| Cc1ccc(S(=O)(=O)N/N=C(\c2ccccc2)C2CC2)cc1 |  | 10 |
| CCC(Sc1nc2n[nH]c(C)c2c(=N)n1-c1ccccc1Cl)C(=O)N(CC)CC (stereo not given) | 16.4 µM (active) |  |
| O=C(NCC(=O)N1CCC2(CC1)NCCc1[nH]cnc12)c1ccc(Br)cc1 |  | 15.7 |
| CC(CN1CCOCC1)c1ccccc1 (stereo not given) |  | 2.15 |
| CC(C)(C)C(=O)NCCCNc1ccc([N+](=O)[O-])cc1 |  | -0.828 |
| O=C(c1cccs1)N(Cc1cc2ccccc2[nH]c1=O)CC1CCCO1 (stereo not given) |  | 2.95 |
| Cc1cccc(C)c1NC(=O)NC1=CCCN1C |  | -1.42 |
